Bioassay records (PubChem)
VLA-4 inh: inhibition in a human VLA-4 binding assay; inhibition, % (about 7 µM as worked out from the volumes in the protocol); VLA-4 expressing cells, ligand binding flow cytometry; 330,000 compounds, 0.2% hits; AID 2557; in the data active means inhibition above about 50%
A3A deaminase: blocks human APOBEC3A ssDNA deamination; P31941; recombinant A3A, FAM/TAMRA ssDNA deamination fluorescence; inhibition, % at 20 µM; 330,000 compounds, 0.41% hits;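 active means at least 40% inhibition at 20 µM here, with at most 30% in a related deaminase screen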;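 further: plate controls were A3A with DMSO for no effect and wells lacking A3A enzyme for full effect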
Target sequence (P31941 whole entry, looked up): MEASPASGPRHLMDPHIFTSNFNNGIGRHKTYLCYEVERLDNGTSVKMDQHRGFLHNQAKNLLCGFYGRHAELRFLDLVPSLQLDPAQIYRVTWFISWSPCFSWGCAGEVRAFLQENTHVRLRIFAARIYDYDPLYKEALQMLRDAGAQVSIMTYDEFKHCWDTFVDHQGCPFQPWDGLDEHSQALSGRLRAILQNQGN
A3G deaminase: inhibitors of human APOBEC3G DNA deaminase; Q9HC16; recombinant A3G, ssDNA deamination FAM/TAMRA fluorescence; inhibition, % at 20 µM; 330,000 compounds, 0.28% hits; AID 493012;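 active means inhibition of at least 40% at 20 µM, with no more than 30% in the related APOBEC3A deaminase screen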;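 further: plate controls were DMSO wells with A3G for no effect and wells lacking A3G enzyme for full effect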
Target sequence (Q9HC16 whole entry, looked up): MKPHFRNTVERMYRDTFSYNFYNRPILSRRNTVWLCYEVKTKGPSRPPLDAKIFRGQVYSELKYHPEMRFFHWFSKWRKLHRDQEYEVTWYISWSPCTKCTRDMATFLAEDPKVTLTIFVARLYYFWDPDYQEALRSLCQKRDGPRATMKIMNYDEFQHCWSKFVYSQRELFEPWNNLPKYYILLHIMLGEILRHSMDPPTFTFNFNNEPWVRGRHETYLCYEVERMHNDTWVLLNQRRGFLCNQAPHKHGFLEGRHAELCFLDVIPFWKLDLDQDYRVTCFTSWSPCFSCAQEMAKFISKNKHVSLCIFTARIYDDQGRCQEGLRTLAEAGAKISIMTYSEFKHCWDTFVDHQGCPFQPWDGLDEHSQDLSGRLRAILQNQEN
beta cell repl: MIN6 beta-cell proliferation induction. 330,000 compounds, 0.29% hits. AID 2380. MIN6 cells proliferation, ATPlite luminescence, 48 h; cells starved in 0.2% serum; 100% = growth in 10% serum. proliferation, % at 10 µM;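 active means compounds whose signal lies at least 3.5 SD above the mean of all wells on their plate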;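 further: 0% = DMSO-treated cells in low-serum medium and 100% = 10% serum control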
NRP1-CendR mod: alters CendR peptide binding to human NRP-1. AID 602438. inhibition, % at 25 µM. 360,000 compounds, 0.85% hits. O14786. FAM-RPARPAR peptide binding to NRP-1, fluorescence polarization;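 active means inhibition or corrected inhibition above about 18%, plus a signal ratio from 0.5 to 1.5, limit read from the data, passing the limit was not always enough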
* = called active by the depositor. This is a sample that favours compounds with a hit; in the whole collection about 1.8% have one here.

Results for CS(=O)(=O)c1nc(-c2ccc(Br)cc2)cc(-c2ccccc2)c1C#N ?
VLA-4 inh: 9; A3A deaminase: 5; A3G deaminase: -3; beta cell repl: -6; NRP1-CendR mod: 3

What do the screens show for `COCCCNC(=S)N1CCN(Cc2ccc3c(c2)OCO3)CC1`?
VLA-4 inh: 10; A3A deaminase: -6; A3G deaminase: -4; beta cell repl: -3; NRP1-CendR mod: 21*

How did O=C(O)c1ccccc1S(=O)(=O)CC(=O)N1CCCCC1 do in these assays?
VLA-4 inh: -2; A3A deaminase: 1; A3G deaminase: -10; beta cell repl: 4; NRP1-CendR mod: 9

Results for CCN(CC)CC(=O)N1N=C(c2cccs2)CC1c1ccco1 (centres undefined) ?
VLA-4 inh: 10; A3A deaminase: 9; A3G deaminase: 2; beta cell repl: -3; NRP1-CendR mod: 4

What do the screens show for `CN1CCC(N(C)S(=O)(=O)c2ccc(NC(=O)COc3cccc(Cl)c3)cc2)CC1`?
VLA-4 inh: 4; A3A deaminase: -3; A3G deaminase: -8; beta cell repl: -4; NRP1-CendR mod: 20

What do the screens show for `C/C(=N\Nc1ccc(Cl)cc1)c1c(O)cc(C)oc1=O`?
VLA-4 inh: 12; A3A deaminase: 1; A3G deaminase: 33; beta cell repl: -3; NRP1-CendR mod: 1

What do the screens show for `CC(C)Oc1ccccc1C1CC(=O)Nc2cc3c(cc21)OCCO3` (centres undefined)?
VLA-4 inh: 16; A3A deaminase: 7; A3G deaminase: 2; beta cell repl: -6; NRP1-CendR mod: -2

How did CC1=C(C(=O)OCC2CCCO2)C(c2ccccc2)NC(=O)N1 (centres undefined) do in these assays?
VLA-4 inh: 17; A3A deaminase: 0; A3G deaminase: -3; beta cell repl: -2; NRP1-CendR mod: 28*

What do the screens show for `O=C(NC1=NN(c2ccccc2)CC1)Nc1ccccc1F`?
VLA-4 inh: -4; A3A deaminase: 5; A3G deaminase: 6; beta cell repl: -2; NRP1-CendR mod: 8

Results for C=C(C(=O)Oc1ccccc1C(C)(C)C)c1ccccc1 ?
VLA-4 inh: 55*; A3A deaminase: 0; A3G deaminase: -1; beta cell repl: -7

How did CCOC(=O)c1c2ccc(OCC(=O)NN)cc2n2ccccc12 do in these assays?
VLA-4 inh: 11; A3A deaminase: -1; A3G deaminase: -4; beta cell repl: 3; NRP1-CendR mod: 26*

How did Cc1ccc(C(=O)OCC(=O)c2ccc(Cl)s2)s1 do in these assays?
VLA-4 inh: 17; A3A deaminase: -3; A3G deaminase: -2; beta cell repl: -1; NRP1-CendR mod: 34*

How did O=C(CNS(=O)(=O)c1ccc(Br)cc1)N1CCN(Cc2ccccc2)CC1 do in these assays?
VLA-4 inh: 0; A3A deaminase: 3; A3G deaminase: 9; beta cell repl: 0; NRP1-CendR mod: -1

What do the screens show for `COc1ccccc1N(CC(=O)NC1CCCC1)C(=O)CCC(=O)Nc1ccccn1`?
VLA-4 inh: 5; A3A deaminase: -2; A3G deaminase: -7; beta cell repl: 0; NRP1-CendR mod: 21*

How did O=C(COC(=O)c1cccs1)Nc1cccc(S(=O)(=O)N2CCCCC2)c1 do in these assays?
VLA-4 inh: 2; A3A deaminase: -2; A3G deaminase: -5; beta cell repl: -2; NRP1-CendR mod: -4

Results for CCOc1c2ccc(C(=O)NCc3ccc4c(c3)OCO4)cc2nn1CCOC ?
VLA-4 inh: 1; A3A deaminase: -5; A3G deaminase: -9; beta cell repl: -2; NRP1-CendR mod: 18*

How did CC(=O)N1Cc2ccccc2CC1C(=O)NCc1ccccc1F (centres undefined) do in these assays?
VLA-4 inh: -5; A3A deaminase: -1; A3G deaminase: -8; beta cell repl: 2; NRP1-CendR mod: -5

How did COc1ccc(N2CCN(C(=O)c3ccc(NC(=O)C4=CSCCO4)cc3)CC2)cc1 do in these assays?
VLA-4 inh: 15; A3A deaminase: -5; A3G deaminase: -1; beta cell repl: -3; NRP1-CendR mod: 36*

How did COC(=O)c1[nH]c2ccc(C)cc2c1NC(=O)CCN1CCN(C2CCCCC2)CC1 do in these assays?
A3A deaminase: -1; A3G deaminase: -2; beta cell repl: -2

Results for COc1ccc(N2C(=O)C3C4C=CC(C5CC45)C3C2=O)c([N+](=O)[O-])c1 (centres undefined) ?
VLA-4 inh: 3; A3A deaminase: 0; A3G deaminase: 4; beta cell repl: -3; NRP1-CendR mod: 33*

How did Cc1ccc(NC(=O)CN(C)CC(=O)Nc2ccc3c(c2)OCO3)cc1 do in these assays?
NRP1-CendR mod: 22*

Results for CC(C)NC(=O)CSc1nnc(-c2ccc3ncccc3c2)n1C ?
VLA-4 inh: 14; A3A deaminase: 3; A3G deaminase: -3; beta cell repl: 0; NRP1-CendR mod: 25*

How did CCC(C)NC(=O)c1ccc(CNS(=O)(=O)c2ccc3c(c2)C(C)(C)C(=O)N3C)cc1 (centres undefined) do in these assays?
VLA-4 inh: -3; A3A deaminase: -6; A3G deaminase: -7; beta cell repl: -3; NRP1-CendR mod: -2

How did CC(C)Cc1nc2n[nH]c(N)c2c2c1CCCC2 do in these assays?
VLA-4 inh: 6; A3A deaminase: 0; A3G deaminase: -2; beta cell repl: 2; NRP1-CendR mod: -2

What do the screens show for `O=C(c1ccco1)N1N=C(C2CCCCC2)CC1(O)C(F)(F)F` (centres undefined)?
VLA-4 inh: 5; A3A deaminase: 0; A3G deaminase: -1; beta cell repl: 1; NRP1-CendR mod: -8

Results for Cc1ccc(-c2nc(N)sc2C)cc1 ?
VLA-4 inh: -2; A3A deaminase: -1; A3G deaminase: -6; beta cell repl: -3; NRP1-CendR mod: 1

What do the screens show for `COc1ccc(/C=N/NC(=O)c2cc(C(C)(C)C)[nH]n2)cc1COc1ccc(F)cc1F`?
VLA-4 inh: 10; A3A deaminase: -3; A3G deaminase: -7; beta cell repl: -6; NRP1-CendR mod: 39*

How did CC(NC(=O)CN1C(=O)NC(C)(c2cccc3ccccc23)C1=O)c1ccccc1 (centres undefined) do in these assays?
VLA-4 inh: 1; A3A deaminase: -4; A3G deaminase: -10; beta cell repl: -3; NRP1-CendR mod: -5

Results for COC(=O)N1CCCCC1c1cc(C(=O)N2CCOCC2)no1 (centres undefined) ?
NRP1-CendR mod: 26*

How did CCCn1nc2cc(C(=O)NCc3ccc(OC(F)(F)F)cc3)ccc2c1OCC do in these assays?
A3A deaminase: -4; A3G deaminase: -8; beta cell repl: -4; NRP1-CendR mod: 19*
